Results on 40 molecules are retold here after PubChem BioAssay.

Each structure is given as a SMILES string. Calls of active or inactive are those of the source.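 Rule for the calls: active = z-score of at least 1.8 in each of two replicates, scored against plate mean and spread of sample wells; inactive = the rest.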

The test can be described thus: viability rescue of complex I mutant cybrids, primary screen, cell-based, galactose medium, ATP luminescence (AID 1645843).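 Note: positive z means more ATP and so rescue of galactose-driven cybrid death.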 Conditions: complex I mutant cybrid cells, 72 h, stronger effect = higher value.
Turning to `Cc1nn(C)cc1-c1ccnc(NCCc2nc(-c3ccccn3)no2)n1`, the z-score was -0.82 (inactive).

Consider `CNCCCNC1CCN(c2ccc(-c3cccc(F)c3)cc2)CC1`, for which the z-score was -1.3 (inactive).

In the case of `CCn1nc(CC(C)C)cc1C(=O)N1CCC(n2cc(C(C)(C)O)nn2)CC1`, the z-score is -0.53 (inactive).

In the case of `Cc1ccc(CCC(=O)N(C)Cc2cnn(C(C)C)c2)cc1C`, the z-score was -0.565 (inactive).

On to `CC(C)c1cc(C(=O)N2CCCC(c3ccc(Cl)cc3)C2)on1` (stereo not given), for which the z-score was 0.165 (inactive).

Consider `Cc1ccc2nc(-c3cnc(CCC(C)C)nc3)c(C)c(C(=O)N(C)C)c2c1`, for which the z-score is -0.51 (inactive).

As for `Cc1ccccc1C1CCCN(C(=O)CCC(C)C)C1` (stereo not given), the z-score was -0.255 (inactive).

As for `CCC1(CC)CC1C(=O)N1CCC(n2cc(C3CCCCC3)nn2)CC1` (stereo not given), the z-score is 0.07 (inactive).

For `Cc1cc(C(F)(F)F)nc(CNC(=O)c2ccc3nccnc3c2)n1`, the z-score was -0.69 (inactive).

Consider `Cc1ccc2c(C(=O)N3CCCCC3C)cc(-c3cnn(C(C)C)c3)nc2c1` (stereo not given), for which the z-score is -0.16 (inactive).

For `CCCN(C(=O)c1cccc(C#CC(C)(C)O)c1)C(CC)CC`, the z-score is -0.23 (inactive).

For the molecule `Cc1cc(CN2CCN(C)C(CCO)C2)c2cccc(C)c2n1` (stereo not given), the z-score was -0.035 (inactive).

Turning to `COc1c(F)cc(C(=O)N2CCNC(=O)C2Cc2ccccc2)cc1F` (stereo not given), the z-score is -0.455 (inactive).

For `O=C(CC1CCCCCC1)N1CCC(Cn2cc(C3CC3)nn2)CC1`, the z-score was -0.55 (inactive).

With `O=C(C1CCCCCC1)N1CCC(n2cc(-c3ccccn3)nn2)CC1`, the z-score was -0.545 (inactive).

Turning to `CCN1CCCC(C(=O)N2CCC(n3cc(C(C)(C)C)nn3)CC2)C1` (stereo not given), the z-score is 0.15 (inactive).

In the case of `CC1Cc2cc(C(=O)N3CCC(Cn4cc(C5CC5)nn4)CC3)ccc2O1` (stereo not given), the z-score is -0.53 (inactive).

For the molecule `CC(C)N(C)C(=O)c1cc(-c2cnc(C(C)(C)C)nc2)nc2cc(F)ccc12`, the z-score was -0.525 (inactive).

Consider `CCc1nc(C)ccc1OCC(=O)N1CCc2[nH]nc(C3CCC3)c2C1`, for which the z-score was -0.6 (inactive).

For `CCCc1ccc(C(=O)N2CCC2c2cccc(OC)c2)cc1` (stereo not given), the z-score is 2.41 (active).

For `Cc1ccc(-c2ncccc2OC2(C(=O)O)CCCC2)cc1C`, the z-score is -0.735 (inactive).

As to `Cc1cnc(NCCCn2ncc3ccccc32)nc1-c1cnn(C)c1`, the z-score was 0.065 (inactive).

Consider `O=C(Nc1ccncc1)c1ccc2c(c1)OCCO2`, for which the z-score is 0.445 (inactive).

`CCCCCNC(=O)N1CCC2(CC1)Nc1ccccc1N(CC1CC1)C2=O`: the z-score was 0.705 (inactive).

Take `CCn1ncc2[nH]c(-c3cc(F)ccc3-n3cccn3)nc21`: the z-score was -0.185 (inactive).

With `CCc1c(C(=O)N2CCCN(C(C)=O)CC2)csc1C`, the z-score was -0.54 (inactive).

`CCn1ncc2[nH]c(-c3c(OC)ccc4ccccc34)nc21`: the z-score was 0.04 (inactive).

Regarding `CCN(C)Cc1ccc(-c2nc(C(F)(F)F)c(C)c(=O)[nH]2)cc1`, the z-score is 0.97 (inactive).

Turning to `CCN(Cc1ccncc1)C(=O)c1cc(-c2cnc(C)nc2)nc2c(C)cccc12`, the z-score is -0.835 (inactive).

For `COc1ccccc1OC(C)c1nc(Cc2cccc(C(F)(F)F)c2)no1` (stereo not given), the z-score is 0.51 (inactive).

`c1ccc(Cc2noc(-c3cccc4nccnc34)n2)cc1`: the z-score was 2.6 (active).

`O=C1NCCN(C(=O)c2ccccc2)C1Cc1ccccc1` (stereo not given): the z-score was -0.54 (inactive).

As to `COc1cccc2ccc(-c3ccccc3)nc12`, the z-score was -0.375 (inactive).

For `CCCCc1cn(C2CCN(C(=O)C3CCCO3)CC2)nn1` (stereo not given), the z-score was -0.535 (inactive).

As to `O=c1c2cccc(C(F)(F)F)c2ncn1Cc1ccc(Cl)s1`, the z-score is -0.515 (inactive).

`CCCc1cc(C(=O)N2CCCC(Cn3cc(CC(C)C)nn3)C2)n[nH]1` (stereo not given): the z-score was 1.21 (inactive).

Turning to `Cc1nc(C(C)Nc2ncnc3sccc23)cs1` (stereo not given), the z-score was 0.845 (inactive).

On to `CC(C)n1cc(-c2cc(C(=O)N3CCC(C)(C)C3)c3ccc(F)cc3n2)cn1`, for which the z-score was 0.14 (inactive).

On to `Cc1ccc(C)c(CNC(=O)Nc2nc(C)ns2)c1`, for which the z-score is 0.47 (inactive).

`CCOC(=O)c1ccc(N2CCN(CC(C)C)C(=O)C2C)nc1` (stereo not given): the z-score is -0.53 (inactive).
